For orientation: viability means a read-out of living cells in per cent, often relative to untreated cells.

The source made the active and inactive calls.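 How the source made its calls: active means Her2 level under about 52% in both replicate screens, with viability over 70% of control (limit read from the data); inconclusive means Her2 under the limit in one screen only, or viability under 70%; inactive means Her2 level above the set limit.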

Chain of Receptor tyrosine-protein kinase erbB-2 (Homo sapiens) (P04626 whole entry, looked up): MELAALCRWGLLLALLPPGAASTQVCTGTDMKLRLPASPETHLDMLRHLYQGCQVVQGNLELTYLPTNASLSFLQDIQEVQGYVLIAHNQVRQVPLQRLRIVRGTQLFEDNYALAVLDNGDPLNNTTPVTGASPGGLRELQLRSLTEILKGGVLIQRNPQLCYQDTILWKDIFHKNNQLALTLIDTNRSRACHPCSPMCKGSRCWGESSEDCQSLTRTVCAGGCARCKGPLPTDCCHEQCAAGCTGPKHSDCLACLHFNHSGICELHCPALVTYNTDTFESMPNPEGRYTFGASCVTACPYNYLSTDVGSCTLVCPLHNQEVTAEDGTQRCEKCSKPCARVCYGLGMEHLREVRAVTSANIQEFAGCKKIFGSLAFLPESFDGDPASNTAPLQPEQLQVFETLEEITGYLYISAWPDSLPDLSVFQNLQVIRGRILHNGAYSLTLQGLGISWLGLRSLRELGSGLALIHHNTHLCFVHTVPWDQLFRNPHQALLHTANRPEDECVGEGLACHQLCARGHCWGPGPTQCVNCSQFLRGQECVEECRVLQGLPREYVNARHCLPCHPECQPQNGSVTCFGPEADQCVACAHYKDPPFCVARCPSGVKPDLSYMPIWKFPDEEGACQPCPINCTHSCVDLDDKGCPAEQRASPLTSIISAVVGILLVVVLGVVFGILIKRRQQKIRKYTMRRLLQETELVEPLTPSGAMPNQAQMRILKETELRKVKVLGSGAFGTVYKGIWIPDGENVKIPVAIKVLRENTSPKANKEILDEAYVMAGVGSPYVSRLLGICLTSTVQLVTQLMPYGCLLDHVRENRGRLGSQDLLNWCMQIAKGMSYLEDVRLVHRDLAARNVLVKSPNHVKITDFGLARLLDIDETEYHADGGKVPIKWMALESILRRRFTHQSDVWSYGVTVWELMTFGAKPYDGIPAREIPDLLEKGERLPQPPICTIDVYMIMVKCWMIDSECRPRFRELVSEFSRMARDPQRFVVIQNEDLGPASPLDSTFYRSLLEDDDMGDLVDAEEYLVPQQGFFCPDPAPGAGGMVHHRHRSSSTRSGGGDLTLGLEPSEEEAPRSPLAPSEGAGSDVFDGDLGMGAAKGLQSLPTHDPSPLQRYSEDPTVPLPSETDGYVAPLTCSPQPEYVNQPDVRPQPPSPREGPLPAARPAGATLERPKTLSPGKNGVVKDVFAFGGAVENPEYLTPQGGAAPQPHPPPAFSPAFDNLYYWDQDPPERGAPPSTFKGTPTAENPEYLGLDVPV

Tested on in one assay: not listed separately
The assay is described as follows: reducers of endogenous Her2 protein level, primary screen, SKBR3 breast tumor cells, AlphaScreen, ATP viability (AID 461).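 On viability: percent of carrier control wells set as 100% viability.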 The note with it: 18-24 h, measured here: SKBR3 viability, ATP luminescence, at 10 µM. (Bead proximity is the source of the signal in Alpha formats.)
`O=C1CCCN1CCCNc1ncnc2c1[nH]c1ccc(Cl)cc12`: the viability came to 89%.

As to `C=CCNS(=O)(=O)c1ccc2nsnc2c1`, the viability is 102%.

As to `O=C(O)c1oc2ccccc2c1-n1cccc1`, the viability is 102%.

`COCCn1c(SCc2csc(-c3ccccc3)n2)nc2ccccc21`: the viability stood at 94%.

For the compound `Nc1nc2ccccc2n1C(=O)CCc1ccccc1`, the viability stood at 102%.

With `Cc1cccc2cc(CN(CCN3CCCC3)C(=O)NC3CCCCC3)c(=O)[nH]c12`, the viability came to 83%.

Consider `Cc1ccc(-c2noc(CCC(=O)NCCc3ccccc3Cl)n2)cc1`, for which the viability amounted to 77.5%.

As for `COc1ccc2c(c1OC)C(=O)OC2C1c2c(cc3c(c2OC)OCO3)CCN1C` (stereo not given), the viability stood at 89%.

Turning to `CCOC(=O)CNC(=O)Nc1nnc(-c2ccc(OCC)cc2)o1`, the viability is 99%.

Take `C/C(N)=C(/C#N)C(=O)COC(=O)CCSc1ccccc1`: the viability turned out to be 97.5%.

With `CCOC(=O)C1=C(C)NC(C)=C(C(=O)OCC)C1C(=O)OC1CCOC1=O` (stereo not given), the viability is 104%.

In the case of `CCC1(NC(C)=O)CC2CC1CC2NC(C)=O` (stereo not given), the viability came to 94.5%.

On to `CC(C)COc1nc2ccccc2nc1C(C#N)C(=O)NC1CCCCC1` (stereo not given), for which the viability was 99%.

For the compound `CCc1cc(C(=O)OC)c(NC(=O)CCC(=O)O)s1`, the viability came to 96.5%.

For the compound `Cc1cccc2cc(CN(CCCO)C(=O)Nc3ccc(Cl)cc3)c(=O)[nH]c12`, the viability came to 74%.

On to `O=C(CCN1CCN(C(=O)c2ccco2)CC1)Nc1ccc(F)cc1`, for which the viability amounted to 97.5%.

For `CCC(=NC(C)c1ccccc1)c1c(O)n(C)c(=O)n(C)c1=O` (stereo not given), the viability is 94%.

Take `O=C(O)CCCCCNc1nc(=S)[nH]c2ccccc12`: the viability is 107%.

As for `CCOC(=O)N1CCN(C(=O)c2ccc3nc4cc(Cl)ccc4c(=O)n3c2)CC1`, the viability stood at 91%.

On to `COc1ccc(OC)c(C(=O)CSc2nnc(-c3ccc(OC)c(OC)c3)o2)c1`, for which the viability was determined as 104%.

As for `C[C@H](NC(=O)NCc1cccs1)C(=O)O`, the viability is 104%.

For `CC1CCN(CC(O)COC2CCC(C(C)(C)C)CC2)CC1` (stereo not given), the viability was determined as 82%.

For the compound `Cc1cccc(N2CCN(C(=O)Cn3ccc4ccccc4c3=O)CC2)c1C`, the viability was found to be 90.5%.

`Cc1cc(NC(=O)CCC(=O)N(c2cccnc2)C(C(=O)NC2CCCC2)c2ccccc2F)no1` (stereo not given): the viability is 99%.

`Cc1ccc(NC(=O)CCC(=O)O)cc1F`: the viability was found to be 106%.

Take `CC1C=CC(C)C(C(=O)O)C1C(=O)O` (stereo not given): the viability came to 103%.

With `Cc1ccc(-c2nnn(CC(=O)N(CC3CCCO3)C(C(=O)NC(C)(C)C)c3ccc(F)cc3)n2)o1` (stereo not given), the viability was 106%.

On to `CN(C)C(=O)c1ccc(COc2ccccc2Br)o1`, for which the viability is 110%.

As to `CCOC(=O)C1C2C=CC3(CN(c4cccc(Cl)c4)C(=O)C13)O2` (stereo not given), the viability turned out to be 86%.

`O=C(NCCC1=CCCCC1)C1CCN(C(=O)Nc2ccccc2)CC1`: the viability came out at 106%.

`CCOC(=O)C1CCN(c2c(N(C)Cc3ccco3)c(=O)c2=O)CC1`: the viability is 78%.

Take `CCN(CC)CCn1c2ccccc2c2nc(C)sc21`: the viability came out at 113%.

For the compound `COc1cc(C(=O)OCC(=O)N(C)Cc2ccccc2)cc(OC)c1OC`, the viability was found to be 106%.

Regarding `COc1ccc(C)cc1NC(=O)COCC(=O)O`, the viability stood at 106%.

As for `Cc1c(C(=O)O)sc2ncn(C)c(=O)c12`, the viability amounted to 106%.

Turning to `O=C(COC(=O)C1=COCCO1)Nc1ccccc1Oc1ccccc1`, the viability was 113%.

`O=C(Nc1cccc2ccccc12)c1cnccn1`: the viability was 82%.

As for `CCOC(=O)c1cccnc1SCC(=O)NC(C)CC` (stereo not given), the viability worked out at 92%.

Take `CCOc1nc2ccccc2nc1NS(=O)(=O)c1ccccc1`: the viability came out at 83%.

Take `Cc1cc(N2C(=O)C3C4C=CC(C4)C3C2=O)ccc1Br` (stereo not given): the viability was 107%.

Another assay concerns the target Receptor tyrosine-protein kinase erbB-2 (Homo sapiens) (UniProt P04626). Described as above. The note with it: 18-24 h, at 10 µM, stronger effect = lower value.
In the case of `O=C1CCCN1CCCNc1ncnc2c1[nH]c1ccc(Cl)cc12`, the Her2 level is 81% (inactive).

For `C=CCNS(=O)(=O)c1ccc2nsnc2c1`, the Her2 level is 109% (inactive).

Consider `O=C(O)c1oc2ccccc2c1-n1cccc1`, for which the Her2 level is 86.5% (inactive).

In the case of `COCCn1c(SCc2csc(-c3ccccc3)n2)nc2ccccc21`, the Her2 level is 98.5% (inactive).

On to `Nc1nc2ccccc2n1C(=O)CCc1ccccc1`, for which the Her2 level is 83.5% (inactive).

With `Cc1cccc2cc(CN(CCN3CCCC3)C(=O)NC3CCCCC3)c(=O)[nH]c12`, the Her2 level is 78.5% (inactive).

For the compound `Cc1ccc(-c2noc(CCC(=O)NCCc3ccccc3Cl)n2)cc1`, the Her2 level was 90% (inactive).

With `COc1ccc2c(c1OC)C(=O)OC2C1c2c(cc3c(c2OC)OCO3)CCN1C` (stereo not given), the Her2 level is 90.5% (inactive).

On to `CCOC(=O)CNC(=O)Nc1nnc(-c2ccc(OCC)cc2)o1`, for which the Her2 level is 92% (inactive).

On to `C/C(N)=C(/C#N)C(=O)COC(=O)CCSc1ccccc1`, for which the Her2 level was 89% (inactive).

Turning to `CCOC(=O)C1=C(C)NC(C)=C(C(=O)OCC)C1C(=O)OC1CCOC1=O` (stereo not given), the Her2 level was 85% (inactive).

On to `CCC1(NC(C)=O)CC2CC1CC2NC(C)=O` (stereo not given), for which the Her2 level was 100% (inactive).

As to `CC(C)COc1nc2ccccc2nc1C(C#N)C(=O)NC1CCCCC1` (stereo not given), the Her2 level was 105% (inactive).

For `CCc1cc(C(=O)OC)c(NC(=O)CCC(=O)O)s1`, the Her2 level is 96% (inactive).

As to `Cc1cccc2cc(CN(CCCO)C(=O)Nc3ccc(Cl)cc3)c(=O)[nH]c12`, the Her2 level is 69.5% (inactive).

For `O=C(CCN1CCN(C(=O)c2ccco2)CC1)Nc1ccc(F)cc1`, the Her2 level was 95% (inactive).

Consider `CCC(=NC(C)c1ccccc1)c1c(O)n(C)c(=O)n(C)c1=O` (stereo not given), for which the Her2 level was 88% (inactive).

On to `O=C(O)CCCCCNc1nc(=S)[nH]c2ccccc12`, for which the Her2 level is 99% (inactive).

Regarding `CCOC(=O)N1CCN(C(=O)c2ccc3nc4cc(Cl)ccc4c(=O)n3c2)CC1`, the Her2 level was 95% (inactive).

For `COc1ccc(OC)c(C(=O)CSc2nnc(-c3ccc(OC)c(OC)c3)o2)c1`, the Her2 level is 104% (inactive).

For `C[C@H](NC(=O)NCc1cccs1)C(=O)O`, the Her2 level was 98.5% (inactive).

For the compound `CC1CCN(CC(O)COC2CCC(C(C)(C)C)CC2)CC1` (stereo not given), the Her2 level is 76% (inactive).

In the case of `Cc1cccc(N2CCN(C(=O)Cn3ccc4ccccc4c3=O)CC2)c1C`, the Her2 level was 81% (inactive).

Regarding `Cc1cc(NC(=O)CCC(=O)N(c2cccnc2)C(C(=O)NC2CCCC2)c2ccccc2F)no1` (stereo not given), the Her2 level is 104% (inactive).

As to `Cc1ccc(NC(=O)CCC(=O)O)cc1F`, the Her2 level is 82.5% (inactive).

For `CC1C=CC(C)C(C(=O)O)C1C(=O)O` (stereo not given), the Her2 level was 93% (inactive).

Consider `Cc1ccc(-c2nnn(CC(=O)N(CC3CCCO3)C(C(=O)NC(C)(C)C)c3ccc(F)cc3)n2)o1` (stereo not given), for which the Her2 level was 96% (inactive).

On to `CN(C)C(=O)c1ccc(COc2ccccc2Br)o1`, for which the Her2 level was 84% (inactive).

Take `CCOC(=O)C1C2C=CC3(CN(c4cccc(Cl)c4)C(=O)C13)O2` (stereo not given): the Her2 level is 80% (inactive).

In the case of `O=C(NCCC1=CCCCC1)C1CCN(C(=O)Nc2ccccc2)CC1`, the Her2 level is 128% (inactive).

With `CCOC(=O)C1CCN(c2c(N(C)Cc3ccco3)c(=O)c2=O)CC1`, the Her2 level was 105% (inactive).

Take `CCN(CC)CCn1c2ccccc2c2nc(C)sc21`: the Her2 level was 96.5% (inactive).

Turning to `COc1cc(C(=O)OCC(=O)N(C)Cc2ccccc2)cc(OC)c1OC`, the Her2 level was 96.5% (inactive).

Turning to `COc1ccc(C)cc1NC(=O)COCC(=O)O`, the Her2 level is 114% (inactive).

In the case of `Cc1c(C(=O)O)sc2ncn(C)c(=O)c12`, the Her2 level was 78% (inactive).

In the case of `O=C(COC(=O)C1=COCCO1)Nc1ccccc1Oc1ccccc1`, the Her2 level is 95% (inactive).

As for `O=C(Nc1cccc2ccccc12)c1cnccn1`, the Her2 level is 88.5% (inactive).

For the compound `CCOC(=O)c1cccnc1SCC(=O)NC(C)CC` (stereo not given), the Her2 level was 93% (inactive).

With `CCOc1nc2ccccc2nc1NS(=O)(=O)c1ccccc1`, the Her2 level is 75% (inactive).

As to `Cc1cc(N2C(=O)C3C4C=CC(C4)C3C2=O)ccc1Br` (stereo not given), the Her2 level was 99.5% (inactive).

Source of the values: PubChem BioAssay.
